23 molecules from PubChem BioAssay (Tox21) can be followed below.

Several values for one entry are separate records, joined by “and”; a condition that tells them apart may be missing. Equal values may be shown once. Results filed as inconclusive are left out. Some structures have more than one record in an assay (separate samples or runs), and their calls can disagree. Activity calls are given as the source filed them. Calls come from the whole dose curve; as a rule, active = well fitted curve in the direction sought with a large enough effect in the repeat runs; inconclusive = weak or mixed curves; inactive = no such curve, though single readings can be large; an effect the other way counts as inactive or inconclusive.

A short description of experiment [1]: qHTS RealTime-Glo MT Cell Viability Assay in HepG2 cells - 40 hour (AID 1224870). Note: nearly all actives have a fitted effect of over 50% in size. The gist of the method:
(§1)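 Real-time viability: cells seeded at 600 per well together with NanoLuc and cell-permeant prosubstrate, compounds added after 5 h incubation. Luminescence tracked at 0, 8, 16, 24, 32 and 40 h of exposure.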
(In general: qHTS replaces the single test concentration by a dilution series.)

Experiment [2] in a line: A CellTox Green Cytotoxicity Assay to monitor cytotoxicity in HEK293 cells - 40 hour (AID 1224871). Note: nearly all actives have a fitted effect of over 45% in size. Note: potency is the fitted concentration of half-maximal effect. The gist of the method:
(§2)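 HEK293 cells premixed with CellTox Green dye were seeded at 600 cells/well and left 5 h at 37 C/5% CO2 before pin transfer of 23 nL compound in DMSO. Fluorescence from dye bound to dead-cell DNA was read during 40 h treatment.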

Experiment [3] can be described thus: qHTS RealTime-Glo MT Cell Viability Assay in HEK293 cells - 16 hour (AID 1224872). For activity change, negative = cytotoxicity: top concentration of the series differs between compounds. Note: nearly all actives have a fitted effect of over 50% in size. Note: potency is the fitted concentration of half-maximal effect. The gist of the method:
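Viability tracked continuously by luminescence as live cells reduce a prosubstrate for NanoLuc; HEK293 cells preincubated 5 h, compound-treated at 37 C, and read at 0, 8, 16, 24, 32 and 40 h.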

A short description of experiment [4]: qHTS RealTime-Glo MT Cell Viability Assay in HepG2 cells - 8 hour (AID 1224873). Note: nearly all actives have a fitted effect of over 55% in size. The gist of the method: as §1
The nature of experiment [5]: qHTS RealTime-Glo MT Cell Viability Assay in HEK293 cells - 40 hour (AID 1224874). Note: nearly all actives have a fitted effect of over 50% in size. Note: potency is the fitted concentration of half-maximal effect. To be noted: RealTime-Glo luminescence; max response: stronger effect = lower value. The procedure, abridged: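 HEK293 cells mixed with RealTime-Glo reagents (NanoLuc plus cell-permeant prosubstrate) at 600 cells/well, preincubated 5 h at 37 C/5% CO2, then given 23 nL compound in DMSO. Nonlytic luminescence from viable cells was read at 0, 8, 16, 24, 32 and 40 h.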

Experiment [6] in a line: A CellTox Green Cytotoxicity Assay to monitor cytotoxicity in HEK293 cells - 24 hour (AID 1224875). Note: series mostly up to about 77 µM; nearly all actives have a fitted effect of over 45% in size. The gist of the method: as §2
Experiment [7] can be described thus: A CellTox Green Cytotoxicity Assay to monitor cytotoxicity in HepG2 cells - 16 hour (AID 1224876). Note: nearly all actives have a fitted effect of over 45% in size. Note: potency is the fitted concentration of half-maximal effect. The gist of the method: (§3)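 HepG2 cells were seeded together with the CellTox Green dye at 600 cells/well, left 5 h at 37 C/5% CO2, then given compounds in DMSO. Fluorescence from dye bound to dead-cell DNA was read repeatedly over 40 h of treatment at 37 C.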
A short description of experiment [8]: qHTS RealTime-Glo MT Cell Viability Assay in HepG2 cells - 32 hour (AID 1224877). Note: nearly all actives have a fitted effect of over 55% in size. The gist of the method: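 Viability was tracked continuously by NanoLuc luminescence from prosubstrate reduced by living HepG2 cells, at successive time points over 40 h of compound exposure. Cells with reagent were preincubated 5 h at 37 °C before compound addition.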
Experiment [9] can be described thus: A CellTox Green Cytotoxicity Assay to monitor cytotoxicity in HepG2 cells - 24 hour (AID 1224878). Note: nearly all actives have a fitted effect of over 45% in size. Note: potency is the fitted concentration of half-maximal effect. The gist of the method:
as §3

Experiment [10] can be described thus: A CellTox Green Cytotoxicity Assay to monitor cytotoxicity in HepG2 cells - 40 hour (AID 1224879). Note: nearly all actives have a fitted effect of over 40% in size. The procedure, abridged: as §3
% is set by controls: 0 for no effect and ±100 for the full control effect.

For the molecule `SCCc1cnccn1`, the Potency entry in experiment [1], in experiment [2], in [3], in experiment [4], in [6] and in [7] was “inactive” throughout. Further, the Potency entry in [8], in experiment [9] and in [10] was “inactive” in each case. Also, in experiment [5], the max response is 10.1% (inactive).
Regarding `O=C(Nc1ccc(C(=O)O)c(O)c1)c1ccccc1`, the Potency result in [1], in [2], in [3], in [4], in [6] and in experiment [7] was “inactive” in each case. Moreover, the Potency result in experiment [8], in [9] and in experiment [10] was “inactive” in each case. Also, in experiment [5], the max response was 8.29% (inactive).
As for `CCOC(=O)N1CCC(Nc2ccc(Cl)cc2N)CC1`, the Potency entry in [1], in experiment [2], in experiment [3], in experiment [4], in experiment [6] and in experiment [7] was “inactive” in each case. For the same molecule, the Potency result in experiment [8], in experiment [9] and in experiment [10] was “inactive” throughout. In addition, the max response in [5] is -19% (inactive).
For `CC(CO)(CO)C(=O)O`, the Potency result in experiment [1], in [2], in experiment [3], in experiment [4], in experiment [6] and in experiment [7] was “inactive” throughout. In addition, the Potency entry in experiment [8], in experiment [9] and in experiment [10] was “inactive” each time. Further, the max response in [5] is 0.0251% (inactive).
Consider `c1ccc2sc(SSc3nc4ccccc4s3)nc2c1`, for which the results for the activity change, negative = cytotoxic in [1] and in experiment [8] were -0.0307% [at 15.8 µM] (inactive) and 1.02% [at 15.8 µM] (inactive), respectively. Further, the results for the cytotoxicity increase in [2], in experiment [7] and in experiment [10] were 14.8% [at 15.8 µM] (inactive), 2.16% [at 15.8 µM] (inactive) and 16.6% [at 15.8 µM] (inactive), respectively. In addition, in [3], the activity change, negative = cytotoxicity is -1.01% [at 15.8 µM] (inactive). The viability change, negative = cytotoxic in experiment [4] was 2.86% [at 15.8 µM] (inactive). Besides, the max response in experiment [5] was 15.6% (inactive). Moreover, the activity change in [6] is 14.2% [at 15.8 µM, stronger effect = higher value] (inactive). In addition, the cytotoxicity in experiment [9] is 3.43% [at 15.8 µM] (inactive).
Take `CSCC[C@H](NC(=O)[C@H](Cc1c[nH]c2ccccc12)NC(=O)CCNC(=O)OC(C)(C)C)C(=O)N[C@@H](CC(=O)O)C(=O)N[C@@H](Cc1ccccc1)C(N)=O`: the Potency result in experiment [1], in experiment [2], in [3], in experiment [4], in experiment [6] and in [7] was “inactive” in each case. In addition, the Potency entry in [8], in experiment [9] and in [10] was “inactive” in each case. For the same molecule, the max response in [5] was 3.31% (inactive).
Turning to `CC(C)(C)S`, the Potency result in experiment [1], in experiment [2], in experiment [3], in experiment [4], in experiment [6] and in [7] was “inactive” each time. Further, the Potency result in experiment [8], in experiment [9] and in experiment [10] was “inactive” each time. For the same molecule, the max response in experiment [5] was -0.0448% (inactive).
Take `COc1ccc(C(=O)NCc2ccc(OCCN(C)C)cc2)cc1OC`: the Potency result in experiment [1], in [2], in experiment [3], in experiment [4], in [6] and in experiment [7] was “inactive” in each case. Further, the Potency entry in [8], in [9] and in [10] was “inactive” each time. For the same molecule, the max response in [5] is 2.93% (inactive).
Turning to `COc1ccc2nc(S(=O)Cc3ncc(C)c(OC)c3C)[nH]c2c1` (stereo not drawn), the Potency result in experiment [1], in experiment [4], in experiment [6], in [7], in experiment [8] and in [10] was “inactive” throughout. Moreover, the Potency result was “inactive and 1.7 nM (active)” in [2]; 21.6 µM (active) and inactive in experiment [3]; 19.3 µM (active) in experiment [5]. For the same molecule, in experiment [5], the max response was -10.3% (inactive).
As for `CC(CCc1ccc(O)cc1)NCCc1ccc(O)c(O)c1` (stereo not drawn), the Potency entry in experiment [1], in [2], in [3], in experiment [4], in [6] and in [7] was “inactive” each time. Besides, the Potency entry in [8], in experiment [9] and in experiment [10] was “inactive” each time. Moreover, in [5], the max response was -18.1% (inactive).
For the molecule `O=C1OC(=O)c2c(Br)c(Br)c(Br)c(Br)c21`, the Potency result in [1], in [2], in [3], in [4], in [6] and in [7] was “inactive” in each case. Moreover, the Potency result in [8], in experiment [9] and in experiment [10] was “inactive” each time. Moreover, the max response in experiment [5] is -18% (inactive).
Regarding `CCOCCC(=O)OCC`, the Potency result in experiment [1], in experiment [2], in experiment [3], in [4], in experiment [6] and in experiment [7] was “inactive” throughout. Moreover, the Potency entry in experiment [8], in experiment [9] and in [10] was “inactive” throughout. Further, the max response in experiment [5] was 4.01% (inactive).
`Cc1ccc(NC(=O)N(C)C)cc1NC(=O)N(C)C`: the Potency entry in [1], in experiment [2], in experiment [3], in [4], in experiment [6] and in [7] was “inactive” throughout. Moreover, the Potency entry in [8], in experiment [9] and in experiment [10] was “inactive” in each case. Moreover, the max response in experiment [5] is -1.73% (inactive).
Regarding `CC(=O)C(C)=O`, the Potency result in experiment [1], in experiment [2], in experiment [3], in [4], in experiment [6] and in experiment [7] was “inactive” throughout. Further, the Potency entry in experiment [8] and in experiment [9] was “inactive” each time. The max response in experiment [5] was 13.9% (inactive).
Regarding `O=NN(CCCl)C(=O)NCCCl`, the Potency entry in [1], in experiment [2], in experiment [3], in experiment [4], in experiment [6] and in experiment [8] was “inactive” each time. Besides, the max response in experiment [5] is 8.5% (inactive). For the same molecule, the Potency in [7] and in experiment [9] was 4.77 µM (active) throughout.
Regarding `O=C1NC(=O)c2cccc3cccc1c23`, the Potency entry in experiment [1], in experiment [2], in [3], in experiment [4], in experiment [6] and in [7] was “inactive” in each case. The Potency entry in experiment [8], in [9] and in experiment [10] was “inactive” throughout. For the same molecule, the max response in experiment [5] is -4.43% (inactive).
Take `CC(C)N=C=NC(C)C`: the Potency entry in experiment [1], in experiment [2], in experiment [3], in experiment [4], in experiment [6] and in [7] was “inactive” each time. Further, the Potency entry in experiment [8], in experiment [9] and in experiment [10] was “inactive” throughout. In [5], the max response is 3.08% (inactive).
As to `Oc1cccc2[nH]ccc12`, the Potency entry in [1], in experiment [2], in [3], in [4], in experiment [6] and in experiment [7] was “inactive” throughout. In addition, the Potency result in experiment [8], in experiment [9] and in experiment [10] was “inactive” throughout. In experiment [5], the max response is 12.2% (inactive).
Turning to `CC(=O)Oc1cccc(O)c1`, the Potency result in [1], in [2], in experiment [3], in experiment [4], in experiment [6] and in experiment [7] was “inactive” each time. Moreover, the Potency result in [8], in [9] and in [10] was “inactive” throughout. In addition, the max response in experiment [5] was -0.489% (inactive).
In the case of `O=C(O)CO`, the Potency result in experiment [1], in experiment [2], in experiment [3], in experiment [4], in [6] and in experiment [7] was “inactive” in each case. In [8], the Potency entry was “inactive”. Besides, the max response in experiment [5] was 8.33% (inactive).
Consider `COc1cc(NC(C)CCCN)c2ncccc2c1` (stereo not drawn), for which the Potency entry in experiment [1], in experiment [2], in [3], in experiment [4], in experiment [6] and in [7] was “inactive” in each case. Further, the Potency result in [8], in experiment [9] and in experiment [10] was “inactive” throughout. Moreover, in experiment [5], the max response was -12.5% (inactive).
Regarding `CC1=CC[C@@]23C[C@@H]1C(C)(C)[C@@H]2CC[C@H]3C`, the Potency result in experiment [1], in [2], in experiment [3], in experiment [4], in experiment [6] and in [7] was “inactive” each time. The Potency result in [8] is “inactive”. In addition, in experiment [5], the max response was 1.49% (inactive).
`O=C(O)CCCc1c[nH]c2ccccc12`: the Potency result in [1], in experiment [2], in experiment [3], in [4], in [6] and in experiment [7] was “inactive” each time. For the same molecule, in experiment [8], the Potency result is “inactive”. Besides, the max response in experiment [5] is -0.277% (inactive). Moreover, the Potency in [9] was 17.4 µM (active).
